Assay results: PubChem BioAssay (Tox21)
Several values for one entry are separate records, joined by “and”; a condition that tells them apart may be missing. Identical values can stand only once. Inconclusive results are not listed. Some compounds were tested as several samples or in several runs, with calls that do not always agree. Activity calls are given as the source filed them. Unless noted, the call rests on the fitted dose curve; in most records, active means well fitted curve in the direction sought with a large enough effect in the repeat runs; inconclusive means weak or mixed curves; inactive means no such curve, though single readings can be large; an effect the other way counts as inactive or inconclusive.

Columns and labels:
[1] = target: Estrogen receptor (Homo sapiens) (UniProt P03372); assay: qHTS assay to identify small molecule antagonists of the estrogen receptor alpha (ER-alpha) signaling pathway using the BG1 cell line in the presence of 0.1 nM 17-beta-estradiol (AID 1259244); further: nearly all actives have a fitted effect of over 50% in size
Estrogen receptor (Homo sapiens), sequence (P03372 whole entry, looked up): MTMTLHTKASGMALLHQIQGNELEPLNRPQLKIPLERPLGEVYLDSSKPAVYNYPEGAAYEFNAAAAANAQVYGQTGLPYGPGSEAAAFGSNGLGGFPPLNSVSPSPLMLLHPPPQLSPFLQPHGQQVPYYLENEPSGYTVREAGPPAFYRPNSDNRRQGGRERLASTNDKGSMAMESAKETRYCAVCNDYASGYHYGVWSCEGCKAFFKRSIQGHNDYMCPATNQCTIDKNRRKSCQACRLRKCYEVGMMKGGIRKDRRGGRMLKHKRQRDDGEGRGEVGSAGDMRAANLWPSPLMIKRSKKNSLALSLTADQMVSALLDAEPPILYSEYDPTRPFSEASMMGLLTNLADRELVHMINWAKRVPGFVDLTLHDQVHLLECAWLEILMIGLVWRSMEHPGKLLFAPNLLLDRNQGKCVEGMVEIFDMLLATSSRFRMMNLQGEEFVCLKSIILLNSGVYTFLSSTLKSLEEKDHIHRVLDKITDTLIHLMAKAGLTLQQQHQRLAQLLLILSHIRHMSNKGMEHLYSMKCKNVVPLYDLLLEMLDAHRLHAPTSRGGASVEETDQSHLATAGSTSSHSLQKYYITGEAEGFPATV
Summary of the method: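 Luminescence after ONE-Glo (30 min, room temperature) measured ERE-luciferase activity in VM7Luc4E2 cells treated 22 h with compound and 0.1 nM final 17beta-estradiol as stimulator.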

[2] = qHTS assay to identify small molecule phospholipidosis (PLD) inducers (AID 1259344; active means well fitted curve in the direction sought with a large enough effect; an effect the other way counts as inactive or inconclusive)
Summary of the method: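 Cells (HepG2, 900 per well) attach for 4 h, receive LipidTOX Red and compound together, incubate 24 h at 37 C, are fixed 30 min with paraformaldehyde/Hoechst, then imaged at one site per well.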

[3] = qHTS assay to identify small molecule HDAC inhibitors - cell viability counter screen (AID 1259365); further: series mostly up to about 92 µM; nearly all actives have a fitted effect of over 50% in size
Summary of the method: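 CellTiter-Glo luminescence (30 min, room temperature) reported viability after a 2 h compound exposure at 37 C. Cells: wild-type HCT-116, 1,500 per well, seeded the night before.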

[4] = qHTS assay to identify small molecule agonists of the sonic hedgehog signaling (Shh) pathway - cell viability counter screen (AID 1259366); further: nearly all actives have a fitted effect of over 50% in size
Summary of the method: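 Cytotoxicity counter screen: CellTiter-Fluor reagent added after 23 h compound exposure, then 1 h at 37C and fluorescence read. Cells were 3T3 Gli1-Luc, seeded 2,000 per well and dosed 4 h post-plating.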

[5] = qHTS assay to identify small molecule agonists of the sonic hedgehog signaling (Shh) pathway (AID 1259368; calls by dose curve;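 further: NIH/3T3-derived 3T3Gli1-Luc cells carrying a stable Gli1-driven firefly luciferase reporter; series mostly up to about 92 µM; nearly all actives have a fitted effect of over 15% in size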)
Summary of the method: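 Read-out: firefly luciferase luminescence from a Gli1 response element reporter stably integrated in NIH/3T3-derived 3T3Gli1-Luc cells, measured 30 min at room temperature after reagent addition. Compound exposure lasted 24 hr at 37 C, 5% CO2.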

[6] = qHTS assay to identify small molecule antagonists of the sonic hedgehog signaling (Shh) pathway (AID 1259369; calls by dose curve; further: nearly all actives have a fitted effect of over 45% in size; further: potency means the concentration at half of the fitted maximal effect)
Summary of the method: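 Luminescence readout: firefly Luc under Gli1 response element in 3T3Gli1-Luc cells (NIH/3T3 clone). Antagonist mode, stimulation by conditioned medium; compound exposure 24hr at 37 C, 5% CO2.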

[7] = target: Estrogen receptor beta (Homo sapiens) (UniProt Q92731); assay: qHTS assay to identify small molecule agonists of the estrogen receptor beta (ER-beta) signaling pathway (AID 1259377; active means well fitted activation curve with a large enough effect in the signal ratio in the repeat runs, not every such curve was filed as active; the % refers to the signal ratio)
Estrogen receptor beta (Homo sapiens), sequence (Q92731 whole entry, looked up): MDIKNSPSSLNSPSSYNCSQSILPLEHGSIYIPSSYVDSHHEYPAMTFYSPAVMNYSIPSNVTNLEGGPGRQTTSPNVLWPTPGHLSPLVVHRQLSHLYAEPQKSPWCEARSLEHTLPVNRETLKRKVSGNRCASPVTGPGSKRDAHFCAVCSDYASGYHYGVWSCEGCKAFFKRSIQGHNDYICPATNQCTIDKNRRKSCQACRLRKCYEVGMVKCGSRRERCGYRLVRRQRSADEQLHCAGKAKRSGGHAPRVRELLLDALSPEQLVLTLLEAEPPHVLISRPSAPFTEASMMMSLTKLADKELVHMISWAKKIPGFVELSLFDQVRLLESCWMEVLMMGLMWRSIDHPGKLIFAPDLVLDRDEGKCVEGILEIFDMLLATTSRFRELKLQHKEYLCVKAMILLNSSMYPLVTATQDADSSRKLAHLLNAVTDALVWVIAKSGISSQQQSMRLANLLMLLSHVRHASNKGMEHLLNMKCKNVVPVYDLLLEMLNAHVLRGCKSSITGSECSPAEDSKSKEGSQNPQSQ
Summary of the method: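 Ratiometric beta-lactamase FRET read-out came after 2 h substrate loading at room temperature. It followed 16 h compound treatment at 37C of GripTite HEK293T cells carrying a UAS-bla reporter, plated in 2% charcoal-stripped FBS medium.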

[8] = target: Estrogen receptor beta (Homo sapiens) (UniProt Q92731); assay: qHTS assay to identify small molecule antagonists of the estrogen receptor beta (ER-beta) signaling pathway (AID 1259378; active means well fitted inhibition curve with a large enough effect in the signal ratio in the repeat runs, not every such curve was filed as active; the % refers to the signal ratio)
Summary of the method: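 ER-beta-UAS-bla HEK293T (GripTite) cells in 2% charcoal-stripped FBS medium were preincubated 6 hr at 37C, dosed with compound, then stimulated with 1 nM E2 (final) for 16 hr; beta-lactamase reporter read by B/G FRET fluorescence after 2 hr substrate loading.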

[9] = qHTS assay to identify small molecule HDAC inhibitors (AID 1259364); further: potency means the concentration at half of the fitted maximal effect;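 further: wild-type HCT-116 cells with endogenous class I/II HDAC activity; nearly all actives have a fitted effect of over 45% in size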
Summary of the method: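 HCT-116 (wild type), 1,500 cells/well, overnight; compound 2 hr 37C 5% CO2; HDAC-Glo I/II reagent 30 min RT; luminescence readout.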

[10] = qHTS assay to identify small molecule antagonists of the sonic hedgehog signaling (Shh) pathway - cell viability counter screen (AID 1259367); further: nearly all actives have a fitted effect of over 55% in size
Summary of the method: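 Cytotoxicity was assessed in parallel with Shh reporter activity by measuring live-cell protease fluorescence (CellTiter-Fluor) in NIH/3T3 cells stably carrying Gli1-Luc, treated with compound under conditioned medium stimulation for 23 hr plus 1 hr reagent incubation.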
On the % scale 0 is the no-effect control and ±100 the full control effect.

COc1cc(Cc2cnc(N)nc2N)cc(OC)c1OC
inactive: Potency [1] | outcome [2] | outcome [3] | Potency [4] | outcome [5] | Potency [6] | Potency [7] | Potency [8]

Cc1cc(C)c(C)cc1C
inactive: Potency [1] | Potency [9] | outcome [3] | Potency [4] | Potency [10] | outcome [5] | Potency [6]

Cc1cnc(C(=O)NCCc2ccc(S(=O)(=O)NC(=O)NC3CCCCC3)cc2)cn1
inactive: Potency [1] | outcome [2] | Potency [9] | outcome [3] | Potency [4] | Potency [10] | outcome [5] | Potency [6] | Potency [8]

CCCCCOC(C)=O
inactive and 27.3 µM (active): Potency [6]
inactive: Potency [1] | Potency [9] | outcome [3] | Potency [4] | Potency [10] | outcome [5]

Cc1ccc2oc(=O)ccc2c1
inactive: Potency [1] | Potency [9] | outcome [3] | Potency [4] | Potency [10] | outcome [5] | Potency [6] | Potency [7] | Potency [8]

O=c1[nH]c(=O)n([C@H]2C[C@H](O)[C@@H](CO)O2)cc1Br
inactive: Potency [1] | outcome [2] | Potency [9] | outcome [3] | Potency [4] | Potency [10] | outcome [5] | Potency [6] | Potency [7] | Potency [8]

O=C(O)c1ccc2c(c1)C(=O)OC2=O
inactive: Potency [1] | Potency [9] | outcome [3] | Potency [4] | Potency [10] | outcome [5] | Potency [6] | Potency [7] | Potency [8]

CCCCCCCCCCCCCCO
inactive: Potency [1] | Potency [9] | outcome [3] | Potency [4] | Potency [10] | outcome [5] | Potency [6] | Potency [7] | Potency [8]

O=C(O)CCCCCCCCCCC(=O)O
active: Potency [9] 21.9 µM and 21.7 µM
inactive: Potency [1] | outcome [3] | Potency [4] | Potency [10] | outcome [5] | Potency [6]

CC[C@H](C)C(=O)O[C@H]1C[C@@H](C)C=C2C=C[C@H](C)[C@H](CC[C@@H]3C[C@@H](O)CC(=O)O3)[C@H]21
inactive: Potency [1] | outcome [2] | outcome [3] | Potency [4] | outcome [5] | Potency [7]

OCc1cccnc1
inactive: Potency [1] | outcome [2] | outcome [3] | Potency [4] | outcome [5] | Potency [6]

CC(=O)Nc1ccccc1
inactive: Potency [1] | outcome [2] | Potency [9] | outcome [3] | Potency [4] | Potency [10] | outcome [5] | Potency [6] | Potency [7] | Potency [8]

CCCCN(CCCC)CCCC
inactive: Potency [1] | Potency [9] | outcome [3] | Potency [4] | Potency [10] | outcome [5] | Potency [6] | Potency [7] | Potency [8]

C#CCN(C)Cc1ccccc1
inactive: Potency [1] | outcome [2] | Potency [9] | outcome [3] | Potency [4] | outcome [5] | Potency [6] | Potency [7] | Potency [8]

c1ccc(OCCOc2ccccc2)cc1
active: Potency [9] 27.3 µM
inactive: Potency [1] | outcome [3] | Potency [4] | Potency [10] | outcome [5] | Potency [6] | Potency [7] | Potency [8]

O=C(O)CCCC[C@@H]1SC[C@@H]2NC(=O)N[C@@H]21
inactive: Potency [1] | outcome [2] | Potency [9] | outcome [3] | Potency [4] | Potency [10] | outcome [5] | Potency [6] | Potency [7] | Potency [8]

CC(=O)OCC(=O)[C@@]12N=C(C)O[C@@H]1C[C@H]1[C@@H]3CCC4=CC(=O)C=C[C@]4(C)[C@H]3[C@@H](O)C[C@@]12C
inactive: Potency [1] | outcome [2] | outcome [3] | Potency [4] | Potency [10] | outcome [5] | Potency [6] | Potency [7] | Potency [8]

CC(c1cc2ccccc2s1)N(O)C(N)=O (configuration not stated)
inactive: Potency [1] | outcome [2] | Potency [9] | outcome [3] | Potency [4] | Potency [10] | outcome [5] | Potency [6] | Potency [7] | Potency [8]

CC1=CCC2CC1C2(C)C (configuration not stated)
inactive: Potency [1] | outcome [2] | Potency [9] | outcome [3] | Potency [4] | Potency [10] | outcome [5] | Potency [6] | Potency [7] | Potency [8]

c1c[nH]cn1
inactive: Potency [1] | Potency [9] | outcome [3] | Potency [4] | Potency [10] | outcome [5] | Potency [6] | Potency [7] | Potency [8]

CCOC(=O)NNc1nncc2ccccc12
inactive: Potency [1] | PLD induction [2] -1.23% [at 7.66 µM] | outcome [3] | Potency [4] | outcome [5] | Potency [6]

OCCOCCOCCO
inactive: Potency [1] | outcome [2] | outcome [3] | Potency [4] | Potency [10] | outcome [5] | Potency [6] | Potency [7] | Potency [8]
